Bioassay records (PubChem BioAssay)
Sampled rows, rich in hits. Any-hit rate of the full collection: about 7.5%.
VP16 counter: Gal4-VP16 reporter inhibition counter-screen | Potency, µM (series often up to 53.6 µM), without a hit: at the top dose activity, negative = inhibition, most hits filed as inhibitors | 3.5% of 310,000 active | Drosophila S2 Gal4-VP16 UAS-luciferase, luminescence, 20 h;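 note: Gal4-VP16 expression switched on by copper sulfate through the metallothionein promoter; potency is the fitted concentration of half-maximal effect; nearly all actives have a fitted effect of over 50% in size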
TSHR antag: antagonists of human thyroid stimulating hormone receptor | 0.2% of 330,000 active | P16473 | activity change, negative = inhibition, % at 11.5 µM | TSHR-expressing cells, TSH-stimulated cAMP HTRF, 2 h; hits give low values;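 active = activity change below a set negative limit, meaning inhibition stronger than a set level, cut at about -70% in these data; inconclusive = activity change between two set negative limits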
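TSHR-expressing cells were treated with compounds, then stimulated with TSH at EC80 (4nM final) for 2 hours at 37 deg C. Cellular cAMP was measured by HTRF competition between lysate cAMP and cAMP-d2 for a cryptate-labelled anti-cAMP antibody.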
ELG1 repair inh: inhibitors of ELG1-dependent DNA repair in HEK293T cells; AID 504467; 2.3% of 330,000 active; HEK293T ELG1-luciferase reporter, luminescence, 16 h; DNA damage induced by 5-fluorouridine; Potency, µM (highest dose often 46.1 µM), inactives show at the highest dose activity change, negative = inhibition, usual class: inhibitors; note: potency is the fitted concentration of half-maximal effect; nearly all actives have a fitted effect of over 55% in size
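5-Fluorouridine DNA damage + compound/DMSO, 2,000 cells/well, 16 h, 37 °C/5% CO2. ONE-Glo, 30 min RT, luminescence. Readout = decrease in reporter signal.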
RORgamma inh: ROR gamma (mouse) transcription inhibition. P51450. Drosophila S2 Gal4-RORgamma UAS-luciferase reporter, 20 h. Potency, µM (highest dose often 53.6 µM), inactives show top-dose activity change, negative = inhibition, usual class: inhibitors. 5.4% of 310,000 active; note: potency is the fitted concentration of half-maximal effect; nearly all actives have a fitted effect of over 60% in size
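In this cell-based reporter format, copper sulfate (700 uM final) drives Gal4–ROR gamma fusion expression from a metallothionein promoter in Drosophila Schneider cells; compounds preincubated 1 hr, reporter read after 20 hr at ambient temperature.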
B2AR arrestin: beta2AR (human) beta-arrestin recruitment activity; Potency, µM (titrated, usually from 46.1 µM), for the others: at the highest dose activation, usual class: activators; 0.02% of 330,000 active; AID 492947; beta-arrestin recruitment to beta2AR, cell-based reporter;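 note: potency is the fitted concentration of half-maximal effect; 0% = DMSO controls and full agonism = EC100 isoproterenol or metaproterenol; nearly all actives have a fitted effect of over 65% in size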
Target sequence (P07550 whole entry, looked up): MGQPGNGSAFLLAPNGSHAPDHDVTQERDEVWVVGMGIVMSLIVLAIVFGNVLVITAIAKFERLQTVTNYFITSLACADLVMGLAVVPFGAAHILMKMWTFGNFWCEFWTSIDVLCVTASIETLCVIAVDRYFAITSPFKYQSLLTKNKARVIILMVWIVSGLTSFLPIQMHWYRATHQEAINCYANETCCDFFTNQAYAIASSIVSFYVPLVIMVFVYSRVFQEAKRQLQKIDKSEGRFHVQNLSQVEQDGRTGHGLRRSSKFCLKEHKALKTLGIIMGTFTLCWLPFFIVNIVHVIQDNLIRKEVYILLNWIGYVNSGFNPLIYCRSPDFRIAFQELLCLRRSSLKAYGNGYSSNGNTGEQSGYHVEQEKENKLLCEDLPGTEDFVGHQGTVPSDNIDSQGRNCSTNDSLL
* hit, by the source's call; ? = inconclusive; · = no result given; [ ] = dose if it differs, or a comment. Unless noted, calls come from the whole dose curve; as a rule, active = well fitted curve in the direction sought with a large enough effect; inconclusive = small, poorly fitted or top-dose-only effect, or another doubt; inactive = no such curve, though single readings can be large; an effect the other way counts as inactive or inconclusive. Unless noted, % is set by controls: 0 for no effect and ±100 for the full control effect.

SMILES | VP16 counter | TSHR antag | ELG1 repair inh | RORgamma inh | B2AR arrestin
Fc1ccc(NC(=S)NCc2ccccc2)cc1 | 10µM* | -12.8 | -5.0% | 8.91µM* | -0.2%
COC(=O)[C@@]1(Cc2ccc(F)cc2)[C@H]2c3cc(C(=O)N4CCCC4)n(CCN4CNCC4=O)c3C[C@H]2CN1C(=O)c1ccccc1 | -15.3% | · | · | 17.4% | ·
CCC1=NN(C(=O)C(=O)Nc2ccccc2OC)C(O)(C(F)(F)F)C1 (stereo unspecified) | ? | 3.9 | -5.0% | 12.6µM* | -0.1%
CC(C)(C)NNC(=S)Nc1cccc(C(F)(F)F)c1 | 3.16µM* | -2.5 | -25.5% | 1µM* | ?
COC(=O)c1[nH]c2cc(C)ccc2c1NC(=O)CN1CCCc2ccccc21 | ? | -0.9 | ? | 17.8% | -0.5%
C/C(=C\C(=O)c1ccc(Br)cc1)NCc1ccc(C)cc1 | 4.9% | -22.2 | 2.5% | ? | 0.0%
O=C1CC(C(=O)Nc2ccccc2)S/C(=N\N=C\c2ccco2)N1 (stereo unspecified) | -14.6% | 0.3 | 3.5% | -20.2% | -0.2%
CC(=O)C1=C(C)NC(SCC(=O)c2ccc(F)cc2)=C(C#N)C1CC(C)C (stereo unspecified) | 7.08µM* | -2.9 | ? | 5.62µM* | 11.6%
CC(=O)OCC(=O)[C@@]1(O)[C@H](C)C[C@H]2[C@@H]3CCC4=CC(=O)C=C[C@]4(C)[C@@]3(F)[C@@H](O)C[C@@]21C | 1.9% | -3.2 | 26.0% | 30.4% | -1.3%
FC(F)(F)c1cccc(NC(=S)NCCN2CCOCC2)c1 | -6.5% | 3.4 | -0.7% | -36.8% | -1.2%
NC(=O)N/N=C/c1cn(-c2ccccc2)nc1-c1cccnc1 | 3.5% | 22.0 | 16.5% | -3.4% | -0.4%
Cc1ccc(C)c(-n2c(C)cc(/C=N/NC(=O)c3c(C)nc4cc(C)ccn34)c2C)c1 | 14.1µM* | 49.3 | 18.4µM* | ? | 6.8%
N#CCCn1cc(C(=O)Nc2ccccc2Br)c(-c2cc3ccccc3o2)n1 | 7.94µM* | -13.5 | ? | ? | -0.3%
COC(=O)c1ccc(NC(=S)NC(=O)C2CCC2)cc1 | ? | -13.0 | ? | 11.2µM* | 0.4%
C#CCOc1c(Cl)cc(/C=N/NC(N)=S)cc1OCC | ? | -0.5 | ? | 14.1µM* | 0.9%
CCOC(=O)C(Cc1ccccc1)NC(=O)CCc1c(C)nc2ncnn2c1C (stereo unspecified) | -1.2% | -15.9 | 1.4% | 8.4% | 0.4%
CCC(=O)Nc1nnc(-c2ccco2)o1 | -13.9% | 7.6 | 2.6% | ? | 0.4%
CCCCN1CC(=O)N2[C@H]3c4cc(Cl)ccc4OC[C@@H]3[C@H](c3ccccc3)[C@]2(C)C1=O | · | 0.6 | 18.3µM* | · | -1.0%
Nc1nc(CC(=O)O)cs1 | -2.2% | · | · | -7.0% | ·
CCOC(=O)N/N=C\c1sccc1C | ? | -7.1 | ? | 25.4% | -0.6%
CCOC(=O)C(=CNc1cc(Cl)c(-c2ccco2)c(Cl)c1)C(=O)OCC | 5.7% | -23.3 | 20.6µM* | 38.6% | 5.1%
C=CCNC(=S)NCc1ccccc1OC | ? | -0.6 | 11.1% | 11.2µM* | -0.4%
C=C(C(=O)c1ccccc1)C(C)CC(=O)c1ccccc1 (stereo unspecified) | 17.8µM* | -19.2 | ? | ? | -0.4%
Cn1c(=S)[nH]c2c(c1=O)C(C)(C)Cc1ccccc1-2 | ? | 12.2 | ? | -3.2% | ?
CCCn1nnc(NC(=O)C(C)C)n1 | -1.9% | -0.7 | 2.5% | 12.2% | -0.7%
CCN(CC(=O)NCCc1ccc(F)cc1)Cc1nc2ccccc2c(=O)[nH]1 | ? | 1.7 | 1.2% | 7.94µM* | -0.2%
CNC(=O)c1[nH]cnc1C(=O)Nc1ccc(C)cc1 | 4.47µM* | 9.2 | ? | 3.98µM* | -0.2%
OCCN1CCN(C(c2cccs2)c2ccc3cccnc3c2O)CC1 (stereo unspecified) | 11.2µM* | -15.7 | -6.5% | 11.2µM* | 3.4%
CCCCCCC=O | -8.8% | · | · | -18.6% | ·
Cn1ccc2cc(-c3ccc4ncnc(NCc5cccc(F)c5)c4c3)ccc21 | · | -6.3 | · | · | -0.2%
